Compounds without any hit were thinned out: in the full panel of roughly 83,000, 20% have a hit.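 Assay: single dose, 48 h. Readout: percent growth (0 = no net growth; negative = cell death). Active: <10.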 Calls of active or inactive are those of the source.

This test concerns MDA-MB-468 breast. Nature of the test: NCI-60 one-dose screen, 48 h (100 = growth as untreated, 0 = no growth, -100 = all killed). As to conditions: 10 µM unless noted.
For `CCCC[n+]1ccc(SCC(=O)n2ccc3ccccc32)c2ccccc21`, the growth is 52.1% (inactive).
For `Cn1cc(-c2cc3ncnc(Nc4ccc(CC(=O)Nc5nc(C(C)(C)C)cs5)cc4)c3s2)cn1`, the growth is 31.2% (inactive).
Take `COc1ccc(-c2nc3sccn3c2-c2ccnc(NCCCNS(=O)(=O)c3ccc4ccccc4c3)n2)cc1`: the growth is 71.1% (inactive).
With `CCCCCCCOc1c(OC)cc(C2CC(=O)Nc3c2c(C)nn3-c2nc3ccccc3[nH]2)cc1OC` (stereo not given) the figure was -4.43% (active); with `COc1cccc(-c2nc3sccn3c2-c2ccnc(NCCCNS(=O)(=O)c3ccc(Cl)cc3)c2)c1`, 34.3% (inactive).
As to `O=C(O)CC1CCCCC1c1ccccc1` (stereo not given), the growth is 105% (inactive).
With `O=C1Nc2ccccc2/C1=C/c1cn(CCCn2c3ccccc3c(=O)c3ccccc32)c2ccccc12` the figure was 96.4% (inactive); with `CC(C)NCC(O)COc1ccc(CCOCC2CC2)cc1` (stereo not given), 103% (inactive).
With `Cc1ccc(NC2CC(=O)N(c3c(C)cc(C)cc3C)C2=O)c(C)c1` (stereo not given) the figure was 114% (inactive); with `COC(=O)c1cccc([N+](=O)[O-])c1`, 105% (inactive); with `Cc1nc2oc3ccccc3c(=O)c2cc1C(=O)NCc1ccccc1`, 89.2% (inactive).
`N#CSc1c[nH]c2ccc(/C=C/C(=O)/C=C(O)/C=C/c3ccc4[nH]cc(SC#N)c4c3)cc12`: the growth was -8.53% (active).
Turning to `COc1ccc(C2Nc3ncnc(N)c3N=C3c4ccccc4C(=O)C32)cc1` (stereo not given), the growth is 86.1% (inactive).
For `CCCC(=O)NC(c1cccnc1)c1cc(C(C)(C)C)c2cccnc2c1O` (stereo not given) the value was -20.4% (active).
With `Cc1ccc2[nH]c3nc4cccnc4c(C)c3c2c1` the figure was -35% (active).

The values are drawn from PubChem BioAssay (NCI).
